The list is not random: actives were taken first. Their share in the collection is about 2.8%.
Giardia killer: Giardia lamblia killing | Giardia lamblia trophozoite viability | activity change, % at 7.66 µM, hits read low | 340,000 compounds, 0.15% hits | AID 540267; in the data active means activity change below about -80%; inconclusive means between about -30% and that limit;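 further: parasites exposed to compound for two days anaerobically before the ATP read; on the % scale 0 is the no-effect control and ±100 the full control effect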
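ATP-content bioluminescence gauges trophozoite survival. Cells (100/well) receive compound and incubate anaerobically for 48 hrs at 37 deg C; detection reagent follows for 15-30 min at room temperature.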
DRD3 antagonist: antagonists of human D3 dopamine receptor; P35462; D3R cells, DiscoveRx beta-arrestin luminescence, antagonist mode; active compounds read low; max response, negative = inhibition, %; 360,000 compounds, 2.5% hits; in the data active means max response below about -50%; inconclusive means no clear call, values can overlap the other calls; further: on the % scale 0 is the no-effect control and ±100 the full control effect
Target sequence (P35462 whole entry, looked up): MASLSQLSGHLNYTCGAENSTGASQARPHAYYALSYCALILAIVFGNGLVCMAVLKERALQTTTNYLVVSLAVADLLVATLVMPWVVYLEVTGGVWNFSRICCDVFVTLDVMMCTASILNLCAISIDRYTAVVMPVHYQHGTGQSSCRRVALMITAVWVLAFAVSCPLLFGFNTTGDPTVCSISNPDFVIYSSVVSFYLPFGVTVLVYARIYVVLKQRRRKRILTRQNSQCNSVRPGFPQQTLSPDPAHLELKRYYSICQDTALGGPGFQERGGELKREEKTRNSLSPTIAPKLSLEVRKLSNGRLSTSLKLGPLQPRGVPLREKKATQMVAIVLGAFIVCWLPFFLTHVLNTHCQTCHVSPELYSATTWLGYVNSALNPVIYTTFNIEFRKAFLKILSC
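Cells expressing the human receptor were seeded at 1500 cells/well, incubated overnight at 37 degrees C in 5% CO2, then exposed to library compounds with dopamine controls for 90 minutes at 37 degrees C before luminescent detection.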
DRD3 agonist: D3 dopamine receptor (human) agonism | AID 652048 | max activation, % | 410,000 compounds, 0.58% hits | D3R DiscoveRx beta-arrestin cells, luminescence, 90 min; in the data active means max activation above about 30%; further: 0% is about no effect
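Agonist mode: compounds and dopamine controls were applied to plated cells for 90 min at 37 degrees C after an overnight attachment at 1500 cells/well. Luminescent read-out followed 30 - 60 minutes at room temperature with DiscoveRx detection reagent.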
B2AR arrestin: beta2AR (human) beta-arrestin recruitment activity | AID 492947 | 330,000 compounds, 0.02% hits | P07550 | beta-arrestin recruitment to beta2AR, cell-based reporter | Potency, µM (series often up to 46.1 µM), without a hit: top-dose activation, actives largely listed as activators; active means well fitted activation curve with a large enough effect; inconclusive means small, poorly fitted or top-dose-only effect;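 further: potency means the concentration at half of the fitted maximal effect; 0% = DMSO controls and full agonism = EC100 isoproterenol or metaproterenol; nearly all actives have a fitted effect of over 65% in size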
Starred values were filed as active, the others as inactive.

Screening CCN(CC)S(=O)(=O)c1cc(-c2nnc(Nc3ccc(OC)c(C(N)=O)c3)c3ccccc23)ccc1C returned DRD3 agonist -6.
Clc1ccc2nc(CN3CCCCC3)cn2c1 was read as Giardia killer 14, DRD3 antagonist inconclusive, DRD3 agonist -28 and B2AR arrestin 0%.
For CCC1=NN(C(=O)c2ccc(Cl)cc2)C(O)(c2ccc(C)cc2)C1 (stereo unspecified) the results were Giardia killer -24, DRD3 antagonist 8, DRD3 agonist 4 and B2AR arrestin -1%.
Cc1c(CCC(=O)N2CCC(C(=O)O)CC2)c(=O)oc2cc3oc4c(c3cc12)CCCC4 was read as Giardia killer 10, DRD3 antagonist 96, DRD3 agonist 42* and B2AR arrestin 0%.
For Clc1ccc(CN2CC[C@H]3C=CCc4cccc(c43)C2)cc1 the results were Giardia killer -26, DRD3 antagonist -84*, DRD3 agonist -13 and B2AR arrestin 0%.
Screening COc1cc(/C=C/CN2CCC(C(=O)NC(c3ccc(F)cc3)c3ccc4ccccc4n3)CC2)ccc1OC(C)=O (stereo unspecified) returned DRD3 antagonist -110* and DRD3 agonist -26.
Screening COc1ccc(NC(=O)/C(Cl)=C(/Cl)S(=O)Cc2ccc(Cl)cc2)cn1 (stereo unspecified) returned Giardia killer -4, DRD3 antagonist -116*, DRD3 agonist -33 and B2AR arrestin 0%.
`COc1ccc(Cl)cc1C(=O)NNC(=O)C1COc2ccccc2O1` (stereo unspecified) gave Giardia killer -15, DRD3 antagonist 12, DRD3 agonist 0 and B2AR arrestin 0%.
For CCOC(=O)c1c(NC(=O)COc2ncnc3sccc23)sc2c1CCC2 the results were Giardia killer 0, DRD3 antagonist 20, DRD3 agonist 35* and B2AR arrestin 0%.
COc1cccc(CNC(=O)CCCn2nc(C)c3sc4ccccc4c3c2=O)c1 was read as DRD3 agonist 11.
For Cc1ccc(C)c(CN2CCC(n3nccc3NC(=O)CCCc3ccccc3)CC2)c1 the results were Giardia killer 5, DRD3 antagonist -65*, DRD3 agonist -18 and B2AR arrestin 0%.
COc1ccc(NS(=O)(=O)c2cc(NC(=O)c3ccco3)ccc2N2CCCC2)cc1 was read as Giardia killer 0, DRD3 antagonist -56*, DRD3 agonist -6 and B2AR arrestin 0%.
Screening Cc1ccc(-n2cc(CN3CCN(c4ccccn4)CC3)c(-c3ccc(F)cc3)n2)cc1 returned Giardia killer 8, DRD3 antagonist -62*, DRD3 agonist -21 and B2AR arrestin 0%.
Cc1ccc(CN2CCN(CC(=O)N=Nc3c(O)[nH]c4ccccc34)CC2)cc1 was read as Giardia killer 24, DRD3 antagonist -90*, DRD3 agonist -17 and B2AR arrestin 0%.
Screening CCS(=O)(=O)c1ncc(Cl)c(C(=O)Nc2ccc(C)cc2)n1 returned Giardia killer -28, DRD3 antagonist -130*, DRD3 agonist -20 and B2AR arrestin 0%.
Cc1cccc(/C=C2/Sc3ccc(C(=O)NCCN4CCCC4)cc3NC2=O)c1 was read as Giardia killer 10, DRD3 antagonist -7, DRD3 agonist -11 and B2AR arrestin -1%.
Screening CCOC(=O)C(C)(C)Sc1ncnc2nc[nH]c12 returned Giardia killer 1, DRD3 antagonist 1, DRD3 agonist 1 and B2AR arrestin -1%.
For COC(=O)c1cc(=O)n(-c2ccccc2)c(=Nc2ccccc2)s1 the results were Giardia killer -29, DRD3 antagonist -61*, DRD3 agonist -7 and B2AR arrestin 0%.
For CCc1ccc(-c2nc(CN3CCC(C(=O)N4CCN(c5ccccn5)CC4)CC3)c(C)o2)cc1 the results were Giardia killer -8, DRD3 antagonist -22, DRD3 agonist -4 and B2AR arrestin 1%.
`OCCCNc1ccccc1` gave DRD3 agonist -9.
`CCCN1CCC(NC(=S)Nc2cccc(Cl)c2Cl)CC1` gave Giardia killer 13, DRD3 antagonist -3, DRD3 agonist -4 and B2AR arrestin 0%.
O=C(Nc1nc2ccccc2[nH]1)c1ccccc1F was read as Giardia killer -89*, DRD3 antagonist -12, DRD3 agonist -6 and B2AR arrestin 0%.
`CC1Nc2ncnc(N3CCN(c4ccccn4)CC3)c2N(Cc2ccccc2)C1=O` (stereo unspecified) gave Giardia killer 23, DRD3 antagonist -106*, DRD3 agonist -45 and B2AR arrestin -1%.
`O=C(CN1C(=O)CSc2ccc(S(=O)(=O)N3CCCCC3)cc21)NCc1ccc(F)cc1Cl` gave DRD3 agonist -16.
Screening Clc1cccc(C2Nc3cccc4cccc(c34)N2)c1Cl returned Giardia killer 0, DRD3 antagonist 3, DRD3 agonist -5 and B2AR arrestin 2.8µM*.
For Clc1ccc(-c2ccc(CNCc3ccccn3)o2)cc1 the results were Giardia killer 8, DRD3 antagonist -69*, DRD3 agonist -22 and B2AR arrestin 0%.
Screening Cc1nonc1NC(=O)OCCN1CCOC1=O returned Giardia killer 12, DRD3 antagonist 4, DRD3 agonist 1 and B2AR arrestin 0%.
Cc1ccc(NC(=O)CCCn2c(=O)c3cccn3c3ccccc32)cc1C was read as DRD3 agonist 9.
Screening CCCN1CNc2c(c(=O)[nH]c(=S)n2Cc2ccc(OC)c(OC)c2)C1 returned Giardia killer -18.
`CCN(C/C=C/c1ccccc1OC)Cc1ccccc1` gave Giardia killer -28, DRD3 antagonist -82*, DRD3 agonist -25 and B2AR arrestin 0%.
`CC(C)(C)c1ccc(CN2N=Nc3ccccc3S2(=O)=O)cc1` gave Giardia killer 3, DRD3 antagonist -93*, DRD3 agonist 3 and B2AR arrestin 0%.
CCCc1nc2c(=O)n(C)c(=O)nc-2n(C)n1 was read as Giardia killer inconclusive, DRD3 antagonist -61*, DRD3 agonist -11 and B2AR arrestin 0%.
COc1ccc2nc3sc(C(=O)NCCN4CCc5ccccc5C4)cc3cc2c1 was read as Giardia killer -2, DRD3 antagonist -68*, DRD3 agonist -51 and B2AR arrestin 1%.
`Cc1ccc(C)n1-c1nnc(N2CCCC(C(=O)NCc3cccc(Cl)c3)C2)s1` (stereo unspecified) gave DRD3 agonist -4.
Clc1ccc(C(c2ccccc2Cl)C(Cl)Cl)cc1 (stereo unspecified) was read as Giardia killer 30, DRD3 antagonist -14, DRD3 agonist 7 and B2AR arrestin 0%.
`Cc1ccc(C)c(CSC2=NC(C)(C)Nc3ccccc32)c1` gave DRD3 agonist 9.
Screening COc1ccccc1C(=O)Nc1ccccc1SC(=O)c1ccccc1OC returned Giardia killer 7, DRD3 antagonist -57*, DRD3 agonist -16 and B2AR arrestin 0%.

Screening data from PubChem BioAssay.
